Results taken from PubChem BioAssay (NCATS).
Records with an inconclusive call do not appear. Calls of active or inactive are those of the source. Calls follow the shape of the dose curve; as a rule, active = well fitted curve in the direction sought with a large enough effect; inconclusive = small, poorly fitted or top-dose-only effect, or another doubt; inactive = no such curve, though single readings can be large; an effect the other way counts as inactive or inconclusive.

Tests used:
[1] = qHTS to identify inhibitors of the type 1 interferon - major histocompatibility complex class I in skeletal muscle: primary screen against the NCATS Pharmaceutical Collection (AID 1347407); conditions: human skeletal muscle cells, IFN-b-induced MHC-I HiBiT luminescence, 24 h; series mostly up to 45.9 µM;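 also: luminescence of HiBiT knocked into endogenous HLA-B as interferon-induced MHC class I level; % is scaled to controls: 0 for no effect and ±100 for the full control effect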
Outline: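 HLA-B HiBiT myoblasts, dexamethasone-free growth medium + 4 ng/ml IFN-b; compounds pinned 1 h after seeding, […] from 46 uM; 24 h, 37 C, 5% CO2; lytic HiBiT detection, 10 min RT, luminescence.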

[2] = target: Protein phosphatase 1D (Homo sapiens) (UniProt O15297); test: RapidFire Mass Spectrometry qHTS Assay for Modulators of WT P53-Induced Phosphatase 1 (WIP1) (AID 1347424); conditions: WIP1 dephosphorylation of phosphopeptide, RapidFire MS; series mostly up to 63 µM;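 also: plate controls were DMSO wells for no effect and GSK830371 inhibitor control at 10 µM for full effect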
Protein phosphatase 1D (Homo sapiens), sequence (O15297 whole entry, looked up): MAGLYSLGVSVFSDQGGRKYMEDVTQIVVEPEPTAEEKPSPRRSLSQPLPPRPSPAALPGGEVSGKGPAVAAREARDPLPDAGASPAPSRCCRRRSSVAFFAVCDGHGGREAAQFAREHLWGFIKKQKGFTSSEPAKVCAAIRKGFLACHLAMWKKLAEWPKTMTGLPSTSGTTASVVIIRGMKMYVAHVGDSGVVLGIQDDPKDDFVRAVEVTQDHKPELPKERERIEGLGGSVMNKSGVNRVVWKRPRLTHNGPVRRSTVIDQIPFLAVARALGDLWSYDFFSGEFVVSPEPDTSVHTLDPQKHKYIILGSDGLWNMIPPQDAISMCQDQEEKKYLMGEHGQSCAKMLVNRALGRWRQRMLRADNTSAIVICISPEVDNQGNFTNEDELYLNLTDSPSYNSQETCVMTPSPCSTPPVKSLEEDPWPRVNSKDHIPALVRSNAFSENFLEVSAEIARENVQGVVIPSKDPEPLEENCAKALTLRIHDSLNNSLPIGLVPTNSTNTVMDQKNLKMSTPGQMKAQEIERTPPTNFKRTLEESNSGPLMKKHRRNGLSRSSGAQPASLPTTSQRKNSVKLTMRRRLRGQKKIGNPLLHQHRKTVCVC
Outline: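 RapidFire MS readout of dephosphorylated VEPPL-S-QETFS product, with 1 uM isotope-labelled peptide standard. Reaction: 10 nM WIP1, 2 uM phosphopeptide substrate, 5 min, room temperature, after 1 h compound preincubation; stopped with 0.5% formic acid.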

[3] = target: Protein phosphatase 1D (Homo sapiens) (UniProt O15297); test: Rhodamine-PBP qHTS Assay for Modulators of WT P53-Induced Phosphatase 1 (WIP1) (AID 1347425); conditions: recombinant WIP1, Rhodamine-PBP phosphate fluorescence, real-time; series mostly up to 57.5 µM; also: % of control where 0% means no effect
Outline: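 Read-out: Rhodamine-PBP fluorescence (ex 525/em 598 nm) for released Pi, read each minute for 11 min after adding 10 uM VEPPL-pS-QETFS; signal taken as f1 minus pre-substrate f0. Enzyme 5 nM WIP1 with 1 hr room-temperature compound preincubation.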

COc1ccc(-n2nc(CCC(=O)N(C)O)cc2-c2ccc(Cl)cc2)cc1
inactive: Potency [1] | Potency [2] | outcome [3]

CN1Cc2cc(C(=O)N3CCC(C4CCNCC4)CC3)ccc2NC(CC(=O)O)C1=O (centres undefined)
inactive: Potency [1] | Potency [2] | outcome [3]

NCC(=O)O
inactive: Potency [1] | Potency [2] | outcome [3]

CCOCCn1c(C2CCN(CCc3ccc(C(C)(C)C(=O)O)cc3)CC2)nc2ccccc21
inactive: Potency [1] | Potency [2] | outcome [3]

Cc1[nH]cnc1-c1ccc(Cl)cc1
inactive: Potency [1] | Potency [2] | outcome [3]

C#Cc1ccc(-c2ccccc2F)cc1
inactive: Potency [1] | Potency [2] | outcome [3]

CCN(CC)CC(=O)Nc1c(C)cccc1C(=O)OC
inactive: Potency [1] | Potency [2] | outcome [3]

CC(CC(C#N)(c1ccccc1)C(C)C)N(C)C (centres undefined)
inactive: Potency [1] | Potency [2] | outcome [3]

COc1cc(C=O)ccc1O
inactive: Potency [1] | Potency [2] | outcome [3]

O=C(O)CNC(=O)CNC(=O)CNC(=O)CSC(=O)c1ccccc1
inactive: Potency [1] | Potency [2] | outcome [3]

COc1ccc2c(c1)c(CC(=O)OC/C=C(\C)CC/C=C(\C)CCC=C(C)C)c(C)n2C(=O)c1ccc(Cl)cc1
inactive: Potency [1] | Potency [2] | outcome [3]

CCOc1ccccc1OCC1CNCCO1 (centres undefined)
inactive: Potency [1] | Potency [2] | outcome [3]

CCC(C(=O)NC(=O)NC(C)=O)c1ccccc1 (centres undefined)
inactive: Potency [1] | Potency [2] | outcome [3]

CC(C)C(=O)Nc1cccc(C2CN3CCSC3=N2)c1 (centres undefined)
inactive: Potency [1] | Potency [2] | outcome [3]

C/C=C(/C(=C/C)c1ccc(OC(C)=O)cc1)c1ccc(OC(C)=O)cc1
inactive: Potency [1] | Potency [2] | outcome [3]

c1ccc2c(c1)CCc1ccccc1N2
inactive: Potency [1] | Potency [2] | outcome [3]

C[C@@H]1C[C@H]2[C@@H]3CCC4=CC(=O)C=C[C@]4(C)[C@@]3(F)[C@@H](O)C[C@]2(C)[C@@]1(O)C(=O)COC(=O)c1ccncc1
inactive: Potency [1] | Potency [2] | outcome [3]

O=C1CC2(CCCC2)CC(=O)N1
inactive: Potency [1] | Potency [2] | outcome [3]

CCCC(=O)O[C@]1(C(=O)CCl)[C@@H](C)C[C@H]2[C@@H]3CCC4=CC(=O)C=C[C@]4(C)[C@@]3(F)C(=O)C[C@@]21C
inactive: Potency [1] | Potency [2] | outcome [3]

Nc1nc(=O)n([C@@H]2O[C@H](CO)[C@@H](O)[C@@H]2F)cc1I
inactive: Potency [1] | Potency [2] | outcome [3]

CC[N+]1(CC)CCC(=C(c2ccccc2)c2ccccc2)C1C (centres undefined)
inactive: Potency [1] | Potency [2] | outcome [3]

Cc1coc2ccccc2c1=O
inactive: Potency [1] | Potency [2] | outcome [3]

O=C(c1cc(O)c(O)c(O)c1)c1ccc(O)c(O)c1O
inactive: Potency [1] | Potency [2] | outcome [3]

C=CC[N+]1([C@H]2C[C@H]3[C@@H]4CC[C@H]5C[C@H](OC(C)=O)[C@@H](N6CCCCC6)C[C@]5(C)[C@H]4CC[C@]3(C)[C@H]2OC(=O)CC)CCCCC1
inactive: Potency [1] | Potency [2] | outcome [3]

O=C(CS(=O)Cc1ccco1)NC/C=C\COc1cc(CN2CCCCC2)ccn1 (centres undefined)
inactive: Potency [1] | Potency [2] | outcome [3]

CN1C(=O)c2ccccc2C1=O
inactive: Potency [1] | Potency [2] | outcome [3]

COc1ccc2nc(SCc3ncc(C)c(OC)c3C)[nH]c2c1
inactive: Potency [1] | Potency [2] | outcome [3]

CC(=O)N[C@@H](CCC(N)=O)C(=O)O
inactive: Potency [1] | Potency [2] | outcome [3]

COC(=O)/C=C(/C)N
inactive: Potency [1] | Potency [2] | outcome [3]

CNC(=O)c1c(I)c(NC(C)=O)c(I)c(C(=O)O)c1I
inactive: Potency [1] | Potency [2] | outcome [3]

Nc1ccc2c(c1)CN1C(=O)c3ccccc3C1=N2
inactive: Potency [1] | Potency [2] | outcome [3]

O=C1c2ccccc2CCc2ccccc21
inactive: Potency [1] | Potency [2] | outcome [3]

CCN1C(=O)c2ccccc2C1Nc1ccc(OCCN2CCCCC2)cc1 (centres undefined)
inactive: Potency [1] | Potency [2] | outcome [3]

Cc1cnc(NS(=O)(=O)c2ccc(N)cc2)nc1
inactive: Potency [1] | Potency [2] | outcome [3]

O=C(OCC1(COC(=O)c2cccnc2)CCCC(COC(=O)c2cccnc2)(COC(=O)c2cccnc2)C1O)c1cccnc1
inactive: Potency [1] | Potency [2] | outcome [3]

O=C(CCC1CCN(Cc2ccccc2)CC1)c1ccc2c(c1)NCCCC2
inactive: Potency [1] | Potency [2] | outcome [3]

COCCc1ccccn1
inactive: Potency [1] | Potency [2] | outcome [3]

CO/N=C(/C(=O)N[C@@H]1C(=O)N2C(C(=O)OCOC(=O)C(C)(C)C)=C(C)CS[C@H]12)c1csc(N)n1
inactive: Potency [1] | Potency [2] | outcome [3]

OCc1cccnc1
inactive: Potency [1] | Potency [2] | outcome [3]

NCC[C@H](O)C(=O)N[C@@H]1C[C@H](N)[C@@H](O[C@H]2O[C@H](CN)[C@@H](O)[C@H](O)[C@@H]2O)[C@H](O)[C@@H]1O[C@H]1O[C@H](CO)[C@@H](O)[C@H](N)[C@@H]1O
inactive: activity change, negative = inhibition [1] -1.93% [at 0.727 µM] | activity change, negative = inhibition [2] 3.64% [at 0.505 µM] | activity change, negative = inhibition [3] 3.01% [at 0.575 µM]

CCCCCCn1c(=O)c2c(ncn2C)n(C)c1=O
inactive: Potency [1] | Potency [2] | outcome [3]

O=C(C1CCCCC1)N1CC(=O)N2CCCc3ccccc3C2C1 (centres undefined)
inactive: Potency [1] | Potency [2] | outcome [3]

CCC1(c2cnc[nH]2)Cc2ccccc2C1
inactive: Potency [1] | Potency [2] | outcome [3]

CC[C@@H]([C@H](C)O)n1ncn(-c2ccc(N3CCN(c4ccc(OC[C@@H]5CO[C@@](Cn6cncn6)(c6ccc(F)cc6F)C5)cc4)CC3)cc2)c1=O
inactive: Potency [1] | Potency [2] | outcome [3]

CC(C)=CCC/C(C)=C/CC/C(C)=C/CCC(=O)OC/C=C(\C)CCC=C(C)C
inactive: Potency [1] | Potency [2] | outcome [3]

C/C(=C1\CCOC(=O)S1)N(C=O)Cc1cnc(C)nc1N
inactive: Potency [1] | Potency [2] | outcome [3]

CC(=O)OCC(=O)[C@@]1(O)[C@H](OC(C)=O)C[C@H]2[C@@H]3CCC4=CC(=O)C=C[C@]4(C)[C@@]3(F)[C@@H](O)C[C@@]21C
inactive: Potency [1] | Potency [2] | outcome [3]

Oc1cccc2[nH]ccc12
inactive: Potency [1] | Potency [2] | outcome [3]

CO/N=C(\C(=O)O)c1csc(NC(=O)CCl)n1
inactive: Potency [1] | Potency [2] | outcome [3]

CN(C(=O)C(Cl)Cl)c1ccc(OC(=O)c2ccco2)cc1
inactive: Potency [1] | Potency [2] | outcome [3]

CCOC(=O)C(=O)CCCCCCl
inactive: Potency [1] | Potency [2] | outcome [3]

Nc1c(I)cc(I)c(C(=O)N(CCC(=O)O)c2ccccc2)c1I
inactive: Potency [1] | Potency [2] | outcome [3]

O=C(O)c1[nH]n(-c2ccc(S(=O)(=O)O)cc2)c(=O)c1N=Nc1ccc(S(=O)(=O)O)cc1
inactive: Potency [1] | Potency [2] | outcome [3]

CCC(=O)O[C@]1(C(=O)COC)[C@@H](C)C[C@H]2[C@@H]3CCC4=CC(=O)C=C[C@]4(C)C3(F)[C@@H](O)C[C@@]21C (some centres undefined)
inactive: Potency [1] | Potency [2] | outcome [3]

CN(C)C(=O)CNC(=O)Cc1ccccc1
inactive: Potency [1] | Potency [2] | outcome [3]

O=C(CCCCCCCCC#CI)Oc1ccccc1
inactive: Potency [1] | Potency [2] | outcome [3]

OCCc1ccccc1
inactive: Potency [1] | Potency [2] | outcome [3]

CCC(CN)=C(c1ccccc1)c1ccccc1
inactive: Potency [1] | Potency [2] | outcome [3]

COc1cc2nc(Cl)nc(N)c2cc1OC
inactive: Potency [1] | Potency [2] | outcome [3]

CC[N+](CC)(CC)CCOC(=O)C(C1CCCC1)C1CCCC1
inactive: Potency [1] | Potency [2] | outcome [3]

CC(=O)OCC(=O)[C@@]1(O)CCC2C3CCC4=CC(=O)CC[C@]4(C)C3[C@@H](O)C[C@@]21C (some centres undefined)
inactive: Potency [1] | Potency [2] | outcome [3]

CC(C)C[C@@H]1[C@H](c2ccccc2)OC(=O)N1CCCN1CCCCCC1
inactive: Potency [1] | Potency [2] | outcome [3]

CC(=O)[C@H]1CC[C@H]2[C@@H]3C=CC4=CC(=O)CC[C@@]4(C)[C@@H]3CC[C@]12C
inactive: Potency [1] | Potency [2] | outcome [3]

CC(CCc1ccc2c(c1)OCO2)NN (centres undefined)
inactive: Potency [1] | Potency [2] | outcome [3]

CC(C)(Oc1ccc(Cl)cc1)C(=O)OCCCOC(=O)C(C)(C)Oc1ccc(Cl)cc1
inactive: Potency [1] | Potency [2] | outcome [3]

C=CCNc1nc(NCC=C)nc(N2CCN(C(c3ccc(F)cc3)c3ccc(F)cc3)CC2)n1
inactive: Potency [1] | Potency [2] | outcome [3]

O=c1[nH]c2ccccc2c(=O)n1CCCl
inactive: Potency [1] | Potency [2] | outcome [3]

CCOC(=O)[C@H](CCc1ccccc1)N[C@@H](C)C(=O)N(CC(=O)O)C1Cc2ccccc2C1
inactive: Potency [1] | Potency [2] | outcome [3]

CC1(C)S[C@@H]2[C@H](NC(=O)C(c3ccccc3)S(=O)(=O)O)C(=O)N2[C@H]1C(=O)O (some centres undefined)
inactive: Potency [1] | Potency [2] | outcome [3]

N#CC1(c2ccc(F)cc2)CCC(=O)CC1
inactive: Potency [1] | Potency [2] | outcome [3]

CC(=O)OC[C@H]1O[C@@H](OC(C)=O)[C@H](OC(C)=O)[C@@H]1OC(C)=O
inactive: Potency [1] | Potency [2] | outcome [3]

Cc1onc(-c2ccccc2)c1C(=O)Cl
inactive: Potency [1] | Potency [2] | outcome [3]

Nc1nc2ccccc2n1Cc1ccc(F)cc1
inactive: Potency [1] | Potency [2] | outcome [3]

CCNC(=O)NCCCOc1cccc(CN2CCCCC2)c1
inactive: Potency [1] | Potency [2] | outcome [3]

CC(C)C[C@H](NC(=O)CNC(=O)[C@H](Cc1ccc(O)cc1)NC(=O)[C@H](CO)NC(=O)[C@H](Cc1c[nH]c2ccccc12)NC(=O)[C@H](Cc1cnc[nH]1)NC(=O)[C@@H]1CCC(=O)N1)C(=O)N[C@@H](CCCN=C(N)N)C(=O)N1CCC[C@H]1C(=O)NCC(N)=O (stereo in doubt)
inactive: Potency [1] | Potency [2] | outcome [3]

CC(COc1ccccc1)NN (centres undefined)
inactive: Potency [1] | Potency [2] | outcome [3]

O=C(OCC(COC(=O)c1cccnc1)(COC(=O)c1cccnc1)COC(=O)c1cccnc1)c1cccnc1
inactive: Potency [1] | Potency [2] | outcome [3]

CN(C)[C@@H]1C(=O)C(C(N)=O)=C(O)[C@@]2(O)C(=O)C3=C(O)c4c(O)cccc4C[C@H]3C[C@@H]12
inactive: Potency [1] | Potency [2] | outcome [3]
